Results from PubChem BioAssay (NCI).
About 83,000 compounds went through this panel and 20% of them were active in at least one assay; those are over-represented in the sample as a whole.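 48-hour exposure, single concentration, 96-well plates; percent growth endpoint where 0 means no net growth. Active: below 10.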 A number with no mark means an inactive call. Calls of active or inactive are those of the source.

tested on: T-47D breast; assay: NCI-60 one-dose screen, 48 h (100 = growth as untreated, 0 = no growth, -100 = all killed); settings: 10 µM unless noted
Protocol: Growth inhibition of the T-47D human tumor cell line is measured as a screen for anti-cancer activity. Cells are grown in 96 well plates and exposed to the test compound for 48 hours. Compounds are tested at a single concentration, which is 10^-5 M for most compounds. The reported endpoint is percent growth (GI% or GIPRCNT), where numbers from 0 - 100% represent growth inhibition, and numbers from -100% - 0 represent cell death. For example, a value of 40 represents 60% growth inhibition. A value of 0 means no net growth occurred over the course of the experiment. A value of -40 indicates 40% of cells at the beginning of the experiment died by the end of the experiment. A value of -100 means all cells are dead at the end of the experiment.
NCI-60 Human Tumor Cell Lines Screen was performed using the standard one-dose NCI protocol, which is described in more detail at https://dtp.cancer.gov/discovery_development/nci-60/default.htm.
Compounds with GIPRCNT values below 10 were considered active. Activity score was based on GIPRCNT using the following formula: […]
Score is 0 for GIPRCNT values of 100 or above, 50 for GIPRCNT values of 0, and 100 for GIPRCNT values of -100.

| SMILES | growth |
| --- | --- |
| COC(=O)[C@]12CC[C@@H](C)[C@H](C)[C@@H]1C1=CC(=O)[C@@H]3[C@@]4(C)C[C@@H](O)[C@H](O)[C@@]5(C)COC(=C45)C[C@@]3(C)[C@]1(C)CC2 | 51.2% |
| CN1CCN(CCOc2ccc(-c3cnc4c(-c5ccccc5F)cnn4c3)cc2)CC1 | 23% |
| Cn1cc(-c2csc(-c3cn(C(=O)OC(C)(C)C)c4ccccc34)n2)c2cccnc21 | 43.4% |
| O=C(c1ccccc1)C(CN1CCOCC1)c1ccccc1 (stereo not given) | 64.3% |
| COc1cc(NC(C)CN(CC(C)C)C(C)C)c2ncccc2c1 (stereo not given) | 31% |
| NCCn1cc(-c2nc(-c3c[nH]c4ncccc34)cs2)c2cc(F)ccc21 | 26.3% |
| Cc1nn(-c2ccc(Br)cc2)c2nc3[nH]c(=O)[nH]c(=O)c3nc12 | 102% |
| N#CCCCCCn1c2ccccc2c2c3c(c4c5ccccc5n(CCCCCC#N)c4c21)C(=O)N(O)C3=O | 75.7% |
| c1ccc(-c2nc(Nc3ccc(-c4nc5ccccc5[nH]4)cc3)nc(N3CCOCC3)n2)cc1 | -62.3% (active) |
| COc1cccc(-c2nn(-c3ccccc3)cc2-c2ccnc(NCCNS(=O)(=O)c3ccc(C(F)(F)F)cc3)c2)c1 | 3.99% (active) |
| c1csc(-c2nc(-c3cc4ccccc4c(N4CCOCC4)n3)cs2)c1 | 71.2% |
| NCCn1cc(-c2nc(-c3c[nH]c4ncccc34)cs2)c2cc(Br)ccc21 | 44.8% |
| Oc1cccc2oc(=S)[nH]c12 | 104% |
| Cc1ccc(Nc2c(C(N)=O)cnc3ccc(S(=O)(=O)Nc4cc(C)on4)cc23)cc1 | 92.7% |
| C=C(C)[C@@H]1CC[C@]2(C=NCCCNCCCCNCCCN)CC[C@]3(C)[C@H](CC[C@@H]4[C@@]5(C)CCCNC(C)(C)[C@@H]5CC[C@]43C)[C@@H]12 | 90.8% |
| COc1ccc(-c2cc(=O)oc3ccc(Cl)cc23)cc1F | 50.5% |
| COc1ccc(/C(=C\c2ccc3c(c2)OCO3)C(=O)Nc2nc3ccccc3s2)cc1OC | 92.3% |
| O=P(O)(c1ccccc1)c1ccccc1I | 84.5% |
| O=C(O[C@@H]1Cc2c(O)cc(O)cc2O[C@@H]1c1cc(O)c(O)c(O)c1)c1cc(O)c2c(c1)OCO2 | 91.3% |
| Cc1ccc(-c2nc([P+](c3ccccc3)(c3ccccc3)c3ccccc3)c(N3C[C@H]4C[C@H](C3)c3cccc(=O)n3C4)o2)cc1 | 38.5% |

| SMILES | growth |
| --- | --- |
| Cc1cc(N2CCN(C)CC2)nc(N(CCNc2ccnc3cc(Cl)ccc23)Cc2ccco2)n1 | 40.4% |
| COc1cc(-c2cc3cc(O)ccc3oc2=O)cc(OC)c1OC | 75.7% |
| O=c1[nH]c2c3ccncc3cc(-c3cccc(Cl)c3)c2c2cnccc12 | 60.5% |
| CCN1CCN(c2nc(C)cc(N(CCCNc3ccnc4cc(Cl)ccc34)Cc3ccco3)n2)CC1 | 68.4% |
| CC1(C)C(=O)CC[C@]2(C)[C@H]3C(=O)C=C4[C@@H]5C[C@@](C)(C(=O)NCCNCCN)CC[C@]5(C)CC[C@@]4(C)[C@]3(C)CC[C@@H]12 | 82% |
| COc1cccc(NC(=O)c2sc3nc4c(cc3c2N)C(=O)CCC4)c1 | 51.9% |
| Cc1ccc2c(c1)c1nc3cc(C)c(C)cc3nc1n2CCN(C)C | 23.2% |
| O=C(NC1=CC(=O)c2ccccc2C1=O)c1ccccc1 | -45.6% (active) |
| O=C1c2cc3c(cc2-c2c1c1ccc(Cl)cc1c(=O)n2C[C@H](O)[C@@H](O)[C@H](O)CO)OCO3 | -8.86% (active) |
| [B-][N+](CC)(CC)c1ccccc1 | 102% |
| CC(C)(C)CC(C)(C)c1ccc(OCCOCC[N+](C)(C)CC(=O)[O-])cc1 | 103% |
| Cn1cc(-c2nc(-c3c[nH]c4ncccc34)cs2)c2cc(F)ccc21 | 24.3% |
| O=C(/C=C/c1cccc2ccccc12)Nc1ncc(Cc2ccccc2)s1 | 16% |
| Cc1ccc2c(c1)c(-c1nc(-c3c[nH]c4ncccc34)cs1)cn2C | 45.3% |
| Cn1cc(-c2csc(-c3cn(CCCN4CCCCC4)c4ccc(F)cc34)n2)c2cccnc21 | 92% |
| O=C(NO)c1ccc(Cn2c(=O)n(-c3ccccc3)c(=O)c3ccccc32)cc1 | 14.1% |
| C=C(C)[C@@H]1CC[C@]2(C(=O)N3CCN(C)CC3)CC[C@]3(C)[C@H](CC[C@@H]4[C@@]5(C)C/C(=C/c6ccc(C(F)(F)F)cc6)C(=O)C(C)(C)[C@@H]5CC[C@]43C)[C@@H]12 | 79.9% |
| Cc1nnc2nc(N)[nH]n2c1=O | 96.1% |
| Fc1ccc(Nc2nnc(-c3ccc(Cl)cc3)o2)cc1 | 66.2% |
| COc1cc(-c2cc(-c3nc4ccc(F)cc4[nH]3)[nH]n2)cc(OC)c1OC | -21.3% (active) |
